# Data as given in publication PMC7862700, “An all-to-all approach to the identification of sequence-specific readers for epigenetic DNA modifications on cytosine”.
# Legend:
# Experiment in all cases: DAPPL (digital affinity profiling via proximity ligation, sequencing); 10 mM Tris-HCl pH 7.5, 50 mM NaCl, 1 mM DTT, 4% glycerol, room temperature, 30 min; GST-TFs on glutathione beads, 16-mer random dsDNA library, 0.1% formaldehyde crosslink after washing; high values mean tight binding
# FLI1 = molecular target: T1, FLI1 (Homo sapiens, UniProt Q01543 1-452); conditions: protein: recombinant; tags: N-terminal GST; dsDNA, one strand shown
# T1 sequence: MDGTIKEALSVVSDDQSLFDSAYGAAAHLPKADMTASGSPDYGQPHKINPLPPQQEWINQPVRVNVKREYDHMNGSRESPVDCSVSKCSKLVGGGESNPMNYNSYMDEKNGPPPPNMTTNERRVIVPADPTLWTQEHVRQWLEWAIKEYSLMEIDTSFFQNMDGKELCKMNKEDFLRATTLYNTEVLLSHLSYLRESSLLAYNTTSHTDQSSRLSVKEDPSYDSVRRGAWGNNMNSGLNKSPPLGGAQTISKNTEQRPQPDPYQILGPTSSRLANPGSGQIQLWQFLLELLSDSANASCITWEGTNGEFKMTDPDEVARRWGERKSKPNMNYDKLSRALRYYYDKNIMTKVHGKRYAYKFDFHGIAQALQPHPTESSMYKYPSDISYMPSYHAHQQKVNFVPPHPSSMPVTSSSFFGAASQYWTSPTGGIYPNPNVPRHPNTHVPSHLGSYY
# How it was run: (§1)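 Pools of DNA-barcoded human transcription factors, expressed in yeast as GST fusions on glutathione beads and combined with a tag-only sample, were incubated with 200 nmole of a 16-mer random double-stranded DNA library. Incubation took 30 min at room temperature in Tris/NaCl/DTT/glycerol buffer and was followed by washing, 0.1% formaldehyde crosslinking, proximity ligation (BsaI/T4 ligase, 1 h, 37 °C), PCR amplification and sequencing on an Illumina NextSeq500. Binding signal is the ratio of a hexamer's read frequency for a factor to its frequency for the tag-only sample.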
# ELK1 = molecular target: T2, ELK1 (Homo sapiens, UniProt P19419 1-428); conditions: protein: recombinant; tags: N-terminal GST; dsDNA, one strand shown
# T2 sequence: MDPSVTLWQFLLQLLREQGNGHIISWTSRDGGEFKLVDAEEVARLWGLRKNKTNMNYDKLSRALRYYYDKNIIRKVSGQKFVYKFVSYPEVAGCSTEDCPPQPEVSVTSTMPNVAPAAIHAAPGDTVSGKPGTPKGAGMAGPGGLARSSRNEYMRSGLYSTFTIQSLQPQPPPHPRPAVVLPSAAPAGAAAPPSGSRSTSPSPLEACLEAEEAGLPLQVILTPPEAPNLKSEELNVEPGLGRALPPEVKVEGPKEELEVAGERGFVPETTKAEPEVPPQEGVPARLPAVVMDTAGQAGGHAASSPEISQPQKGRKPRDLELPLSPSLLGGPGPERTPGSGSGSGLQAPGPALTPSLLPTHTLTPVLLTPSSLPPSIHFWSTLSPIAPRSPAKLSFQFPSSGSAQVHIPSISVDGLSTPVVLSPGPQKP
# How it was run: as §1
# GABPA = molecular target: T3, GABPA (Homo sapiens, UniProt Q06546 1-454); conditions: protein: recombinant; tags: N-terminal GST; dsDNA, one strand shown
# T3 sequence: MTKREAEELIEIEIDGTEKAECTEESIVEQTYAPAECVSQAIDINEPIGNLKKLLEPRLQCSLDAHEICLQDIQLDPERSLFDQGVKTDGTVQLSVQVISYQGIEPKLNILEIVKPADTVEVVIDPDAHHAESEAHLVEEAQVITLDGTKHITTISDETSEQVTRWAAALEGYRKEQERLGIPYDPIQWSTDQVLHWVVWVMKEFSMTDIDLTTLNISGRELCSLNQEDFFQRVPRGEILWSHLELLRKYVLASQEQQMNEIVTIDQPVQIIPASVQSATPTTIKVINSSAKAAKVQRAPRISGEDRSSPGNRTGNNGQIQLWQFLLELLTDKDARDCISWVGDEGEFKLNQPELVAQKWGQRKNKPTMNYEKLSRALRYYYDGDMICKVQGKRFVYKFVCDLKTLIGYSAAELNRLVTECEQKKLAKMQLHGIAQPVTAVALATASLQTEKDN
# How it was run: as §1
# ERG = molecular target: T4, ERG (Homo sapiens, UniProt P11308 1-479); conditions: protein: recombinant; tags: N-terminal GST; dsDNA, one strand shown
# T4 sequence: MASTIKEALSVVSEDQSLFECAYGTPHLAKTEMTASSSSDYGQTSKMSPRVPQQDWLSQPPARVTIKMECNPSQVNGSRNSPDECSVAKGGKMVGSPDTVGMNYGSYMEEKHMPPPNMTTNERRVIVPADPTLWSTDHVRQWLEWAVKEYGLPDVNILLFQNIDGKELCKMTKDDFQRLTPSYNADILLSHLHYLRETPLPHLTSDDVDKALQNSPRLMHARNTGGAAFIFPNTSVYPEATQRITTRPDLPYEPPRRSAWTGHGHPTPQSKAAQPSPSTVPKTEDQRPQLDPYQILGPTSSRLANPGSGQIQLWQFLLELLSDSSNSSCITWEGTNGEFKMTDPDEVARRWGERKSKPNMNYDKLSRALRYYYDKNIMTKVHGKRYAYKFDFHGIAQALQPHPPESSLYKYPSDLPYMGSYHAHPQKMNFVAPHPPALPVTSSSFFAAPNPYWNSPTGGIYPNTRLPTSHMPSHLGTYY
# How it was run: as §1
# ELF1 = ELF1 (Homo sapiens, UniProt P32519 1-619); conditions: protein: recombinant; tags: N-terminal GST; dsDNA, one strand shown
# ELF1, sequence (P32519 whole entry): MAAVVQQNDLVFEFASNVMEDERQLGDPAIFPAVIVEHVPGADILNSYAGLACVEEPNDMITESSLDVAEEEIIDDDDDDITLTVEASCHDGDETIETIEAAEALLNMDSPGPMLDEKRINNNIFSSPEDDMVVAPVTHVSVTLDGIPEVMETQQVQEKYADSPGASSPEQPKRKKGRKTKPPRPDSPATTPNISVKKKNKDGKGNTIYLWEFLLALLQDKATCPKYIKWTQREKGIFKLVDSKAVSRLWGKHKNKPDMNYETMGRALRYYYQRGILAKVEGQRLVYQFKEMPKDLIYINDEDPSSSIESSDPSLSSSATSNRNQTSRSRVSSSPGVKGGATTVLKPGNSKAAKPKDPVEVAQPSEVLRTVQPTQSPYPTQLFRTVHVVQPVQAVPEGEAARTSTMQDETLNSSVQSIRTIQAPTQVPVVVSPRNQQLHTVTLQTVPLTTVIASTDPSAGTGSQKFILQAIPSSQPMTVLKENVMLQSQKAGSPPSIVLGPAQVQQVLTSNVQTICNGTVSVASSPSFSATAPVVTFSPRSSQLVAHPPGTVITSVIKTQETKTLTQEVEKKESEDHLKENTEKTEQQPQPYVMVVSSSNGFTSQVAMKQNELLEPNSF
# How it was run: as §1
# EHF = molecular target: T5, EHF (Homo sapiens, UniProt Q9NZC4 1-300); conditions: protein: recombinant; tags: N-terminal GST; dsDNA, one strand shown
# T5 sequence: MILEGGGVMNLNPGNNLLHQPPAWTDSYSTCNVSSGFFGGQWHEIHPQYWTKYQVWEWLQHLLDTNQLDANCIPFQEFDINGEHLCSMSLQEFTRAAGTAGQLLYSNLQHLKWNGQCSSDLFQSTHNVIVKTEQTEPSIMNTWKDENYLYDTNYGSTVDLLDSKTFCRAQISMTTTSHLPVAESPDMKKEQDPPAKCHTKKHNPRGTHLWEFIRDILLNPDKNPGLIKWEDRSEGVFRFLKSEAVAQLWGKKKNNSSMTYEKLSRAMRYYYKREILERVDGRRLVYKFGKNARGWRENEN
# How it was run: as §1
# SPI1 = SPI1 (Homo sapiens, UniProt P17947 1-270); conditions: protein: recombinant; tags: N-terminal GST; dsDNA, one strand shown
# How it was run: as §1
# SPIB = SPIB (Homo sapiens, UniProt Q01892 1-262); conditions: protein: recombinant; tags: N-terminal GST; dsDNA, one strand shown
# SPIB, sequence (Q01892 whole entry): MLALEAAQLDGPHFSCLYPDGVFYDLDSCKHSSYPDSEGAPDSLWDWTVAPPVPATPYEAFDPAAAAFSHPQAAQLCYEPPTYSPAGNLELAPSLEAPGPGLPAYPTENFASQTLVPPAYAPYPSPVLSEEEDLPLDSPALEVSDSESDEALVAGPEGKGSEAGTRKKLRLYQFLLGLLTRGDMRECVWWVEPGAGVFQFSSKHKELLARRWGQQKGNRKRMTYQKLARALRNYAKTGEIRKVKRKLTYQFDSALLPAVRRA
# How it was run: as §1
# ELK3 = molecular target: T6, ELK3 (Homo sapiens, UniProt P41970 1-407); conditions: protein: recombinant; tags: N-terminal GST; dsDNA, one strand shown
# T6 sequence: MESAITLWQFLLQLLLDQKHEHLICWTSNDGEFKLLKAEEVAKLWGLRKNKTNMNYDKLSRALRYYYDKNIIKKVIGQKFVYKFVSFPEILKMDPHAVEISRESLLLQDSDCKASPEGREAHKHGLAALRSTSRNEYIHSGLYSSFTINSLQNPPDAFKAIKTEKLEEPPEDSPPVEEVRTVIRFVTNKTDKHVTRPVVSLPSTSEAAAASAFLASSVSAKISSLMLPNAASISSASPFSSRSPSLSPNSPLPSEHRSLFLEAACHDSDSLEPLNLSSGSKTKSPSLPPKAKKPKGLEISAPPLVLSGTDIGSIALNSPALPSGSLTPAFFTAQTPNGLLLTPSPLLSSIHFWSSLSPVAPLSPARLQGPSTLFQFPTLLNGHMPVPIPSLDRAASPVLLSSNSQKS
# How it was run: as §1
# FEV = molecular target: T7, FEV (Homo sapiens, UniProt Q99581 1-238); conditions: protein: recombinant; tags: N-terminal GST; dsDNA, one strand shown
# T7 sequence: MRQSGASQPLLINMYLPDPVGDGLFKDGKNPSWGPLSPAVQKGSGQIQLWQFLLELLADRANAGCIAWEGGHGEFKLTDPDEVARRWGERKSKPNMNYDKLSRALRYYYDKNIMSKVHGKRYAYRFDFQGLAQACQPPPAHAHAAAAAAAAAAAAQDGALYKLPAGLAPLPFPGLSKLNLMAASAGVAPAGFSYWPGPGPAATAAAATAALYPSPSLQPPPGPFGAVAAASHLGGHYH
# How it was run: as §1
# ETV5 = ETV5 (Homo sapiens, UniProt P41161 1-510); conditions: protein: recombinant; tags: N-terminal GST; dsDNA, one strand shown
# ETV5, sequence (P41161 whole entry): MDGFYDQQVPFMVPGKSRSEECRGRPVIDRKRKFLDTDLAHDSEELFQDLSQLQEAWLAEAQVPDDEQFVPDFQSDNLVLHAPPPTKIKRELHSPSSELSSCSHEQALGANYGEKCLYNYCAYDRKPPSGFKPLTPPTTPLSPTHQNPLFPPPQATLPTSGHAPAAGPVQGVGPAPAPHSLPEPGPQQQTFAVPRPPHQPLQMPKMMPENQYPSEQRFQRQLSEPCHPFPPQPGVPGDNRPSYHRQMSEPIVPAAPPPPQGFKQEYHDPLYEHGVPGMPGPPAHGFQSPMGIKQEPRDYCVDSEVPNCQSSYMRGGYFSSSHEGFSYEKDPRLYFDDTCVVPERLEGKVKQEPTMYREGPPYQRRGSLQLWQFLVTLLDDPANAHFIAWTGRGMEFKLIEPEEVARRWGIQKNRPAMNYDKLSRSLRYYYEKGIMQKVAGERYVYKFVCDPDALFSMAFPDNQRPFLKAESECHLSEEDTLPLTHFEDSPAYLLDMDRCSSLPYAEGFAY
# How it was run: as §1
# HSF1 = HSF1 (Homo sapiens, UniProt Q00613 1-529); conditions: protein: recombinant; tags: N-terminal GST; chain copies: 3; dsDNA, one strand shown
# HSF1, sequence (Q00613 whole entry): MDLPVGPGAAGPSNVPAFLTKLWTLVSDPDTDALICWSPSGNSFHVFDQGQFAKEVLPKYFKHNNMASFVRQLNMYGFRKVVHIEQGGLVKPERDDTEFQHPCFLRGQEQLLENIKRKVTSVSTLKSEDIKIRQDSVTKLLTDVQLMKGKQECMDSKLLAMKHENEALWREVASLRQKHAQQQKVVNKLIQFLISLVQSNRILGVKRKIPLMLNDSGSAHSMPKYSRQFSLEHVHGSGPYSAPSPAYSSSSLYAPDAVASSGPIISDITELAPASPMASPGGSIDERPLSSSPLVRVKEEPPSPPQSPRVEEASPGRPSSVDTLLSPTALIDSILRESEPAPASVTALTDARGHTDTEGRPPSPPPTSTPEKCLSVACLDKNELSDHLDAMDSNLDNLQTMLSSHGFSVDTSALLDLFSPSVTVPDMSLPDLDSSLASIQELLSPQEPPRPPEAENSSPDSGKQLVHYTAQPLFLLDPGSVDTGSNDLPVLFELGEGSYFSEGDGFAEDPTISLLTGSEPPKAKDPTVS
# How it was run: as §1
# SPIC = molecular target: T8, SPIC (Homo sapiens, UniProt Q8N5J4 1-248); conditions: protein: recombinant; tags: N-terminal GST; dsDNA, one strand shown
# T8 sequence: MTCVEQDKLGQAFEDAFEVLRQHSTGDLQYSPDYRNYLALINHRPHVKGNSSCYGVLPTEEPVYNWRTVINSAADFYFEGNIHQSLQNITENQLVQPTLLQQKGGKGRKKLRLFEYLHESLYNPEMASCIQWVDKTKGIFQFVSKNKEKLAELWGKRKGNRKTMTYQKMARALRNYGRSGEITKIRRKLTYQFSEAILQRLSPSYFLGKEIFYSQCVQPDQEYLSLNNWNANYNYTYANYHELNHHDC
# How it was run: as §1
# ELF4 = ELF4 (Homo sapiens, UniProt Q99607 1-663); conditions: protein: recombinant; tags: N-terminal GST; dsDNA, one strand shown
# ELF4, sequence (Q99607 whole entry): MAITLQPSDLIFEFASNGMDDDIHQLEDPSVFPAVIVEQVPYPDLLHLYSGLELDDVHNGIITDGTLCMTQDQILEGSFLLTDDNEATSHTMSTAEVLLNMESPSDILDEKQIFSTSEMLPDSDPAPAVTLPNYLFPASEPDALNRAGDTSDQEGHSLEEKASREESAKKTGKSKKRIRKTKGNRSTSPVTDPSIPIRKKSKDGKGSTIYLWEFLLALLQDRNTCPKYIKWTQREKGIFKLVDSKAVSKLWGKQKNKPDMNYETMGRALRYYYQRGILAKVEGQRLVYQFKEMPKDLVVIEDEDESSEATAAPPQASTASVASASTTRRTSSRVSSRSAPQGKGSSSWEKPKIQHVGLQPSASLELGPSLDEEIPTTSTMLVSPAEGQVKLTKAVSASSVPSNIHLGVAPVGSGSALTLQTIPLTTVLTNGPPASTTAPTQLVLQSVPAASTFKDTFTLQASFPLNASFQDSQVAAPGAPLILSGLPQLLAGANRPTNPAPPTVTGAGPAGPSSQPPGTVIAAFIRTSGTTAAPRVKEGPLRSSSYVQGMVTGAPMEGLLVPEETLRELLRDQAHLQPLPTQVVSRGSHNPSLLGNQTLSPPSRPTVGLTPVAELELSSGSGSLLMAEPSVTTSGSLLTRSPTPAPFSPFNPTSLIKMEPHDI
# How it was run: as §1
# ELK4 = molecular target: T9, ELK4 (Homo sapiens, UniProt P28324-2 1-405); conditions: protein: recombinant; tags: N-terminal GST; dsDNA, one strand shown
# T9 sequence: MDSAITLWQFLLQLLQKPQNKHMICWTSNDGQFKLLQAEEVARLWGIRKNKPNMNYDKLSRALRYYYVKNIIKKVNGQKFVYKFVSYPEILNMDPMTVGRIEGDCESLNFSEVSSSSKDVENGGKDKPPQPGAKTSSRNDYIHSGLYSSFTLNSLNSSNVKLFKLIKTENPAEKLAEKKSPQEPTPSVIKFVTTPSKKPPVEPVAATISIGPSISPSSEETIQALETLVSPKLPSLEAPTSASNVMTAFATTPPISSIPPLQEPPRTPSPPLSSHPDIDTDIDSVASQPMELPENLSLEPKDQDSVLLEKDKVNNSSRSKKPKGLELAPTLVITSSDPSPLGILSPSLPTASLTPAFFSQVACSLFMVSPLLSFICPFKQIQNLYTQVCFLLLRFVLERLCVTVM
# How it was run: as §1
# ETV2 = molecular target: T10, ETV2 (Homo sapiens, UniProt O00321 1-342); conditions: protein: recombinant; tags: N-terminal GST; dsDNA, one strand shown
# T10 sequence: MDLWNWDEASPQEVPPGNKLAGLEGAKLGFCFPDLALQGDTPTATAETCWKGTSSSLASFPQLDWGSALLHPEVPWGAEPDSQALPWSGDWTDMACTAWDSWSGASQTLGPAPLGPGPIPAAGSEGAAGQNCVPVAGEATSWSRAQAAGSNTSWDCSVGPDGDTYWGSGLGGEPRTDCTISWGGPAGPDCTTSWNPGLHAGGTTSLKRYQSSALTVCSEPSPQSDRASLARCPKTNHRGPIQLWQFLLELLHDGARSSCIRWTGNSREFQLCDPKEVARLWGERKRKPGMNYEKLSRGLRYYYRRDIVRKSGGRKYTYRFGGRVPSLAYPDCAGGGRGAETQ
# How it was run: as §1
# ELF3 = molecular target: T11, ELF3 (Homo sapiens, UniProt P78545 1-371); conditions: protein: recombinant; tags: N-terminal GST; dsDNA, one strand shown
# T11 sequence: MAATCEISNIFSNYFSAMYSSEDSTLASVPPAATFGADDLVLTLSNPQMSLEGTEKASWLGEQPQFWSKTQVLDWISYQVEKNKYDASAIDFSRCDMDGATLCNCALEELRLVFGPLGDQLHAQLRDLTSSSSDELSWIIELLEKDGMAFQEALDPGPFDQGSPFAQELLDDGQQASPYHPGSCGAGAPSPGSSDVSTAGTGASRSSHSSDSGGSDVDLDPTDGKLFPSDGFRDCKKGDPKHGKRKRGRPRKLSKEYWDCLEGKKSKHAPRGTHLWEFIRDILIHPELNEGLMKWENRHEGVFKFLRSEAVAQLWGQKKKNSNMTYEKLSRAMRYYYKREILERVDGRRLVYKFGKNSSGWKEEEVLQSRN
# How it was run: as §1
# CRX = CRX (Homo sapiens, UniProt O43186 1-299); conditions: protein: recombinant; tags: N-terminal GST; dsDNA, one strand shown
# CRX, sequence (O43186 whole entry): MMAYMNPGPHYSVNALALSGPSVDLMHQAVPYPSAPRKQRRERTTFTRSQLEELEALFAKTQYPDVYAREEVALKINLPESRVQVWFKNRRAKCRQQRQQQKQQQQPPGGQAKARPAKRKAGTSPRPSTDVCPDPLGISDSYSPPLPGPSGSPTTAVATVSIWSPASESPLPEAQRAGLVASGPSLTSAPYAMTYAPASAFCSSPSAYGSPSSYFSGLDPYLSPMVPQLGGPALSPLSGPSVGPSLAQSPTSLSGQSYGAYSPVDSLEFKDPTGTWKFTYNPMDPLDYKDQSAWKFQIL
# How it was run: as §1
# ETV1 = ETV1 (Homo sapiens, UniProt P50549 1-477); conditions: protein: recombinant; tags: N-terminal GST; dsDNA, one strand shown
# ETV1, sequence (P50549 whole entry): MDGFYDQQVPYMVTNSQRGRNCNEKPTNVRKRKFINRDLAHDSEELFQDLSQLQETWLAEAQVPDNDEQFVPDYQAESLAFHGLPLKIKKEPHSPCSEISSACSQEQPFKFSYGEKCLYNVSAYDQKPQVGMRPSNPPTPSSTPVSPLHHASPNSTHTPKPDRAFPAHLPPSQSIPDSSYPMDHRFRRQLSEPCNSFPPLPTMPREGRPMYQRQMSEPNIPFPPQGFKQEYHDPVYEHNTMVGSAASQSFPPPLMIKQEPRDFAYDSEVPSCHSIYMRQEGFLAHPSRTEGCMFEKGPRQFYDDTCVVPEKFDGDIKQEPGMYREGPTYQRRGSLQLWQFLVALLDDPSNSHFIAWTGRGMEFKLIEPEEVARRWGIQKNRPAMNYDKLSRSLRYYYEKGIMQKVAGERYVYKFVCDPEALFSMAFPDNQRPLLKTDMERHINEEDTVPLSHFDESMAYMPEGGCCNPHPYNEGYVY
# How it was run: as §1
sequence,measurement,setting,value
CCTTGG,binding signal,FLI1,"1.28 fold enrichment (6-mer frequency, TF over GST control)"
same,binding signal,ELK1,"1.41 fold enrichment (6-mer frequency, TF over GST control)"
same,binding signal,GABPA,"1.34 fold enrichment (6-mer frequency, TF over GST control)"
same,binding signal,ERG,"1.28 fold enrichment (6-mer frequency, TF over GST control)"
same,binding signal,ELF1,"1.28 fold enrichment (6-mer frequency, TF over GST control)"
same,binding signal,EHF,"1.37 fold enrichment (6-mer frequency, TF over GST control)"
same,binding signal,SPI1,"1.24 fold enrichment (6-mer frequency, TF over GST control)"
same,binding signal,SPIB,"1.32 fold enrichment (6-mer frequency, TF over GST control)"
same,binding signal,ELK3,"1.4 fold enrichment (6-mer frequency, TF over GST control)"
same,binding signal,FEV,"1.17 fold enrichment (6-mer frequency, TF over GST control)"
same,binding signal,ETV5,"1.21 fold enrichment (6-mer frequency, TF over GST control)"
same,binding signal,HSF1,"1.1 fold enrichment (6-mer frequency, TF over GST control)"
same,binding signal,SPIC,"1.23 fold enrichment (6-mer frequency, TF over GST control)"
same,binding signal,ELF4,"1.27 fold enrichment (6-mer frequency, TF over GST control)"
same,binding signal,ELK4,"1.37 fold enrichment (6-mer frequency, TF over GST control)"
same,binding signal,ETV2,"1.28 fold enrichment (6-mer frequency, TF over GST control)"
same,binding signal,ELF3,"1.22 fold enrichment (6-mer frequency, TF over GST control)"
same,binding signal,CRX,"1.09 fold enrichment (6-mer frequency, TF over GST control)"
same,binding signal,ETV1,"1.35 fold enrichment (6-mer frequency, TF over GST control)"
